Screening results from PubChem.
An excerpt weighted towards active compounds, which were near 17% of everything screened.
DT40 TDP1 no CPT: qHTS for Inhibitors of human tyrosyl-DNA phosphodiesterase 1 (TDP1): qHTS in cells in absence of CPT | AID 686978, 2013 | Potency, µM (highest dose often 46.2 µM), for the others: at the top dose activity change, negative = growth inhibition, actives largely listed as inhibitors | DT40 Tdp1-/- hTDP1 cells, no CPT, ATP luminescence, 48 h | 420,000 compounds, 15% hits; further: on the % scale 0 is the no-effect control and ±100 the full control effect; nearly all actives have a fitted effect of over 55% in size
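Compound effects on proliferation are scored in DT40 Tdp1-/-;hTDP1 cells in the absence of CPT. ATP levels (CellTiter-Glo luminescence) are recorded after a ≥48 hr, 37 °C incubation.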
TDP1 cell CPT: growth inhibition of DT40 Tdp1-/-;hTDP1 cells with camptothecin (screen for TDP1 inhibitors) | chicken DT40 Tdp1-/-;hTDP1 cells + 20 nM CPT, ATP luminescence, 48 h | 420,000 compounds, 12% hits | Potency, µM (highest dose often 46.2 µM), without a hit: top-dose activity change, negative = growth inhibition, hits mostly inhibitors; further: on the % scale 0 is the no-effect control and ±100 the full control effect; nearly all actives have a fitted effect of over 55% in size
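Cell growth measured by CellTiter-Glo luminescence after a minimum 48 h, 37 C compound exposure with 20 nM CPT in Tdp1-knockout DT40 cells stably expressing hTDP1, seeded 400/well; qHTS titration format.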
HepG2 tox-1: kills HepG2 cells in TGF-b inhibitor counter-screen. 410,000 compounds, 0.76% hits. HepG2 CAGA-GFP viability, ATP luminescence, 18 h. Potency, µM (series often up to 46.1 µM), for the others: at the top dose activity change, negative = cytotoxicity, hits mostly cytotoxic
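HepG2 CAGA-GFP cells (1000/well, DMEM with 1% FBS) received compound, then TGF-beta at 500 pg/mL final, and were incubated 18 hours at 37 degrees C. Viability was read by CellTiter-Glo luminescence. Media-only wells were set as complete cell-killing and DMSO as no toxicity.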
ATXN viability: cell viability loss in ATXN counter-screen; S2 cells (HEK-293 line with an ATXN2-luciferase reporter) viability, CellTiter-Fluor protease fluorescence, 24 h; Potency, µM (top dose mostly 56.7 µM), usual class: cytotoxic; 400,000 compounds, 0.49% hits; AID 651635; further: nearly all actives have a fitted effect of over 40% in size
ATXN2 expr inh: ATXN2 expression inhibition. HEK-293 ATXN2-luciferase reporter, luminescence, 24 h. Potency, µM (doses to about 57 µM), for the others: at the highest dose activity change, negative = inhibition, hits mostly inhibitors. 360,000 compounds, 0.72% hits. AID 1745845; further: on the % scale 0 is the no-effect control and ±100 the full control effect; nearly all actives have a fitted effect of over 55% in size
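qHTS (up to 57 uM final) was run with 24 h compound exposure of reporter cells at 37 °C. Each well was multiplexed: SteadyGlo luminescence measured ATXN2-luciferase expression after a fluorogenic Gly-Phe-AFC viability readout (25 uM final).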
TGFb SMAD3 inh: blocks TGF-b signaling; AID 588855; 410,000 compounds, 1.2% hits; HepG2 CAGA-GFP TGF-b/SMAD3 reporter, GFP fluorescence, 18 h; TGF-beta stimulated, 500 pg/mL final; Potency, µM (titrated, usually from 46.1 µM), without a hit: at the highest dose activity, negative = inhibition, most hits filed as inhibitors; further: on the % scale 0 is the no-effect control and ±100 the full control effect; nearly all actives have a fitted effect of over 65% in size
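Inhibition of TGF-beta-driven CAGA-GFP reporter expression in HEPG2 cells is measured by cellular GFP fluorescence after 18 h stimulation with 500 pg/mL recombinant TGF-beta in 1% FBS medium at 37 degrees C.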
TGFb CAGA inh: TGF-b pathway inhibition, cherry-pick retest. 1,600 compounds, 63% hits. shares compounds with TGFb SMAD3 inh. Potency, µM (titrated, usually from 46.1 µM), inactives show at the top dose activity, negative = inhibition, hits mostly inhibitors. AID 720534. HepG2 CAGA-GFP TGF-b reporter, GFP fluorescence, 18 h; cells stimulated with TGF-beta, 500 pg/mL; further: on the % scale 0 is the no-effect control and ±100 the full control effect; nearly all actives have a fitted effect of over 65% in size
HepG2 tox-2: toxic to HepG2 cells in TGF-b counterscreen; Potency, µM (titrated, usually from 46.1 µM), for inactives: at the highest dose activity, negative = cytotoxicity, actives largely listed as inhibitors; shares compounds with TGFb SMAD3 inh; HepG2 CAGA-GFP viability, ATP luminescence, 18 h; cells stimulated with TGF-beta, 500 pg/mL; 1,600 compounds, 27% hits; AID 720535; further: on the % scale 0 is the no-effect control and ±100 the full control effect; nearly all actives have a fitted effect of over 70% in size
TGFb CCL64 inh: TGF-b inhibition, CCL64 orthogonal assay | shares compounds with TGFb SMAD3 inh | CCL64 CAGA-GFP reporter, TGF-b stimulated, GFP fluorescence, 18 h | Potency, µM (highest dose often 46.1 µM), without a hit: at the top dose activity, negative = inhibition, actives largely listed as inhibitors | 1,600 compounds, 41% hits; further: nearly all actives have a fitted effect of over 65% in size
COP TGFb inh: TGF-b inhibition validated with COP promoter | 1,600 compounds, 3% hits | HepG2 COP-GFP TGF-b reporter, GFP fluorescence, 18 h; cells stimulated by added recombinant TGF-beta | AID 720537 | Potency, µM (titrated, usually from 46.1 µM), without a hit: top-dose activity, negative = inhibition, hits mostly inhibitors | shares compounds with TGFb SMAD3 inh; further: nearly all actives have a fitted effect of over 70% in size
An asterisk follows results filed as active; i = inactive; ? = inconclusive; . = no result shown. The call rests on the fitted dose curve; in most records, active means well fitted curve in the direction sought with a large enough effect; inconclusive means small, poorly fitted or top-dose-only effect, or another doubt; inactive means no such curve, though single readings can be large; an effect the other way counts as inactive or inconclusive. Potency means the concentration at half of the fitted maximal effect.

SMILES	DT40 TDP1 no CPT	TDP1 cell CPT	HepG2 tox-1	ATXN viability	ATXN2 expr inh	TGFb SMAD3 inh	TGFb CAGA inh	HepG2 tox-2	TGFb CCL64 inh	COP TGFb inh
O=S(=O)(CC(CN1CCCCC1)N1CCCCC1)c1ccccc1 (centres undefined)	4.6µM*	7.3µM*	18µM*	.	.	10µM*	13µM*	18µM*	4.6µM*	?
CS(=O)(=O)N1CCN(c2ccc(NC(=O)c3ccc([N+](=O)[O-])o3)cc2)CC1	7.3µM*	2.6µM*	5.6µM*	?	.	4µM*	2.9µM*	15µM*	?	-29%
Cc1ccccc1CCNC(=O)c1ccc(Cl)c(S(=O)(=O)N2CC(C)OC(C)C2)c1 (centres undefined)	?	18µM*	4%	?	-35%	10µM*	16µM*	?	?	3%
CC(Oc1ccc(Br)cc1)C(=O)Nc1nnc(C2CC2)s1 (centres undefined)	6%	5%	-12%	i	-6%	0%	.	.	.	.
CC(C)(C)C(=O)N1CCN(c2ccc(NC(=O)c3ccc([N+](=O)[O-])o3)cc2)CC1	6.5µM*	2.6µM*	-58%	?	3%	7.1µM*	7.3µM*	10µM*	?	13%
COC(=O)C[C@@H]1OC[C@H](C)N1S(=O)(=O)c1ccc(C)cc1	0%	-3%	.	.	.	.	.	.	.	.
Cc1ccc(NC(=O)CN2CCC(Cc3ccccc3)CC2)cc1S(=O)(=O)N(C)C	?	?	-17%	i	-14%	16µM*	13µM*	?	?	84%
CN1CCc2c(sc(NC(=O)c3ccc([N+](=O)[O-])o3)c2C(N)=O)C1	3.7µM*	1.6µM*	-94%	?	?	1.8µM*	0.58µM*	2.3µM*	?	-80%
N#Cc1c(NC(=O)c2ccc([N+](=O)[O-])o2)sc2c1CCC2	10µM*	18µM*	-25%	?	?	?	12µM*	9.2µM*	15µM*	33%
Cc1oc2c(c1C(=O)N1CCC(C)CC1)C(=O)c1ccccc1C2=O	12µM*	7.3µM*	5µM*	18µM*	25µM*	4µM*	3.7µM*	5.8µM*	12µM*	21µM*
CS(=O)(=O)N(CC(=O)N1CCN(Cc2ccccc2)CC1)c1cccc(F)c1	0%	1%	4%	i	0%	-1%	.	.	.	.
O=C1C(F)=CC(COC(c2ccccc2)(c2ccccc2)c2ccccc2)OC1n1cc(F)c(=O)[nH]c1=O (centres undefined)	1.5µM*	1.6µM*	-60%	3µM*	3.4µM*	5µM*	2.9µM*	8.2µM*	2.3µM*	?
CC(C)COc1ccc(C(=O)N2CCC(c3nc4ccccc4s3)CC2)cc1	?	-7%	-22%	i	-12%	?	.	.	.	.
O=C1NN(c2ccccc2)C(=O)C1=Cc1ccccc1O	-16%	14%	-65%	i	.	-3%	.	.	.	.
CCN1CCN(S(=O)(=O)c2ccc(Cl)c(C(=O)N(C)CCOc3ccc(Cl)cc3)c2)CC1	15µM*	18µM*	-9%	i	-29%	14µM*	13µM*	?	?	12%
CN(C)CCC(=O)C(Cc1ccccc1)c1ccccc1 (centres undefined)	4.6µM*	5.2µM*	20µM*	i	-6%	7.9µM*	4.1µM*	15µM*	10µM*	?
c1ccc2c(C(c3nnnn3-c3ccc4c(c3)OCCO4)N3CCCC3)ccnc2c1 (centres undefined)	?	-2%	.	?	-13%	.	.	.	.	.
COc1ccc(N=N/C(=C\O)C(=O)c2cccs2)cc1	?	0%	-20%	?	?	?	.	.	.	.
Cc1ccc(NC(=O)c2ccc([N+](=O)[O-])s2)cc1S(=O)(=O)N1CCOCC1	16µM*	16µM*	-158%	i	?	7.1µM*	6.5µM*	?	?	26%
CCOC(=O)CSc1cc(CS(=O)c2ccc(Cl)cc2)nc(-c2ccccc2)n1 (centres undefined)	?	?	2%	i	-7%	5%	.	.	.	.
CC(=O)N1CCN(CC(=O)Nc2ccc(C)c(S(=O)(=O)N(C)C)c2)CC1	?	-10%	-4%	i	-12%	-2%	.	.	.	.
Cc1ccc(C(NC(=O)C2CCCCC2)c2c(O)ccc3ccccc23)cc1 (centres undefined)	21µM*	16µM*	1%	?	-8%	4.5µM*	7.3µM*	?	23µM*	35%
Cc1ccc(C)c(S(=O)(=O)NCc2nc(N3CCCC3)c3cc(Cl)ccc3n2)c1	?	?	.	i	.	.	.	.	.	.
COc1ccc(CCN=C(C)C2=C(O)C(c3ccccc3)OC2=O)cc1OC (centres undefined)	?	?	-8%	i	-11%	?	.	.	.	.
CS(=O)(=O)Nc1ccc(C(=O)Nc2ccccc2C(=O)NCc2ccco2)cc1	-8%	-18%	-14%	i	-7%	0%	.	.	.	.
COc1cc(NC(N)=S)c(OC)cc1Cl	-25%	-3%	-48%	i	2%	4%	.	.	.	.
